Records with an inconclusive call do not appear. Entries that show only a call come without a potency. Calls of active or inactive are those of the source. Calls come from the whole dose curve; as a rule, active = well fitted cell-killing curve with a large enough effect; inconclusive = small, poorly fitted or top-dose-only effect, or effect the other way; inactive = flat fitted curve, though single readings scatter.
Test system: Tov112D
Assay: Primary qHTS to identify gynecologic anti-cancer compounds using libraries of approved drugs and bioactive compounds (AID 1345084); note: nearly all actives have a fitted effect of over 55% in size
Details: Gynecologic cancer cell panel viability, ATPlite luminescence, 48 h; series mostly up to 57.5 µM
Procedure, shortened: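 In this quantitative HTS, cell killing is estimated from loss of ATP-dependent luciferase light. Cells see five compound concentrations over a 48 h exposure.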
Potency is the fitted concentration of half-maximal effect.

Compound	Potency	activity change, negative = cytotoxicity
CC(=O)O[C@@]12CO[C@@H]1C[C@H](O)[C@@]1(C)C(=O)[C@H](O)C3=C(C)[C@@H](OC(=O)[C@H](O)[C@@H](NC(=O)OC(C)(C)C)c4ccccc4)C[C@@](O)([C@@H](OC(=O)c4ccccc4)C12)C3(C)C (some centres undefined)	inactive	
CCN(CC)C(=O)c1ccc(Nc2nc(OCC3CCCCC3)c3[nH]cnc3n2)cc1	inactive	
C/C(=N\N=C(N)N)c1cc(NC(=O)CCCCCCCCC(=O)Nc2cc(/C(C)=N/N=C(N)N)cc(/C(C)=N/N=C(N)N)c2)cc(/C(C)=N/N=C(N)N)c1	inactive	
Fc1ccc(-c2nc(C3CCNCC3)sc2-c2ccnc(NC3CC3)n2)cc1	inactive	
C/C=C(\C)C(=O)O[C@H]1C=C(CO)C(=O)[C@H](OC(C)=O)[C@H]1C(C)C	inactive	
Cc1nc2ccc(CN(C)c3ccc(C(=O)NC(CCC(=O)O)C(=O)O)s3)cc2c(=O)[nH]1 (centres undefined)	0.282 µM (active)	
C[C@H](Oc1cc(-c2cnn(C3CCNCC3)c2)cnc1N)c1c(Cl)ccc(F)c1Cl	inactive	
C/C=C(/C)C(=O)O[C@H]1[C@H](OC(=O)/C(C)=C\C)[C@@]23C(CC1(C)C)[C@]1(CCC4[C@@]5(C)CC[C@H](O[C@@H]6O[C@H](C(=O)O)[C@@H](O)[C@H](O[C@@H]7O[C@H](CO)[C@H](O)[C@H](O)[C@H]7O[C@@H]7O[C@@H](C)[C@H](O)[C@@H](O)[C@H]7O[C@@H]7OC[C@@H](O)[C@H](O)[C@H]7O)[C@H]6O[C@@H]6O[C@H](CO)[C@H](O)[C@H](O)[C@H]6O)C(C)(C)C5CC[C@@]4(C)[C@]1(C)C[C@H]2O)O[C@H]3O (some centres undefined)		-22.5% [at 6.55 µM] (inactive)
C[C@H](Nc1ncnc2nc[nH]c12)c1cc2cccc(Cl)c2c(=O)n1-c1ccccc1	inactive	
CC(=O)Nc1nc(C)c(-c2nc(N3CCCC(O)C3)no2)s1 (centres undefined)	inactive	
CC(C)C[C@@H]1NC(=O)[C@@H](Cc2ccccc2)NC(=O)C(CCCCCC(=O)C2CO2)NC(=O)[C@@H]2CCCCN2C1=O (some centres undefined)	inactive	
COc1cc(CCc2cc(NC(=O)c3ccc(N4CC(C)NC(C)C4)cc3)n[nH]2)cc(OC)c1 (centres undefined)	inactive	
CC(O)(C(=O)O)C1CCC2(C)C1CCC1(C)C2CCC2C3(C)CCC(O)C(C)(COC4OC(CO)C(O)C(O)C4O)C3CCC21C (centres undefined)	8.91 µM (active)	
CO[C@H]1[C@@H](O)[C@H](O[C@H]2CC[C@@]3(C)C(CCC4C3CC[C@]35COC6(COC(=O)C6)C3CCC45O)C2)O[C@@H](C)[C@@H]1OC1OC(CO)C(OC2OC(CO)C(O)C(O)C2O)C(O)C1O (some centres undefined)	2.82 µM (active)	
COc1ccc(C2=NC(c3ccc(Cl)cc3)C(c3ccc(Cl)cc3)N2C(=O)N2CCNC(=O)C2)c(OC(C)C)c1 (centres undefined)	inactive	
C=C1C(=O)O[C@H]2CC(=C)[C@H]3CC[C@@](C)(O)[C@@H]3CC12 (some centres undefined)	inactive	
N#Cc1cc(CN2CCC(Nc3ncnc4sc(Cl)cc34)CC2)ccc1F	inactive	

Compound	Potency	activity change, negative = cytotoxicity
COC1=CC(=O)C[C@@H](C)[C@@]12Oc1c(Cl)c(OC)cc(OC)c1C2=O	0.1 µM (active)	
Cn1cc(-c2cnn3c(N)c(Br)c([C@@H]4CCCNC4)nc23)cn1	inactive	
COc1cc2ncnc(Nc3ccc(O)c(Br)c3)c2cc1OC	inactive	
Cc1ccc(NC(=O)C(C)C)cc1C1CCN(Cc2ccc(Oc3ccc(F)c(F)c3)cc2)CC1	inactive	
C=C(C=O)[C@]1(O)C[C@@]2(C)C(=CC1=O)C=C[C@H](OC(=O)/C=C/C=C/[C@H](C)CC)[C@@H]2C	inactive	
COc1cc(Br)c(S(=O)(=O)Nc2ccc(Cl)c(O[C@@H]3CCN(C)C3)c2)cc1OC	inactive	
N#C/C(=C1\Nc2ccccc2S1)c1ccnc(NCCc2cccnc2)n1	inactive	
CN1CCN(C2CCN(C(=O)Nc3cc(Oc4ccc(NC(=O)C5(C(=O)Nc6ccc(F)cc6)CC5)c(F)c4)ccn3)CC2)CC1	inactive	
CN(C)C(=O)NC1(c2ccccc2)CCN(CCC[C@]2(c3ccc(Cl)c(Cl)c3)CCCN(C(=O)c3ccccc3)C2)CC1	inactive	
CC1(C)CC[C@]2(C(=O)O)CC[C@]3(C)C(=CCC4[C@@]5(C)C[C@@H](O)[C@H](O)C(CO)(CO)C5CC[C@]43C)C2[C@@H]1O (some centres undefined)	7.94 µM (active)	
Cc1cc(C(C)Nc2ccccc2C(=O)O)c2nc(N3CCOCC3)cc(=O)n2c1 (centres undefined)	inactive	
CCCC(CCC)C(=O)Nc1ccn([C@@H]2O[C@H](CO)[C@@H](O)C2(F)F)c(=O)n1	10 µM (active)	
C[C@@H]1O[C@@H](O[C@H]2[C@H](OC(=O)[C@]34CCC(C)(C)C[C@H]3C3=CCC5[C@@]6(C)C[C@H](O)[C@H](O[C@@H]7O[C@H](CO)[C@@H](O)[C@H](O)[C@H]7O)[C@](CO)(C(=O)O)C6CC[C@@]5(C)[C@]3(C)C[C@H]4O)OC[C@H](O)[C@@H]2O)[C@H](O)[C@H](O)[C@H]1O[C@@H]1OC[C@@H](O)[C@H](O[C@@H]2OC[C@](O)(CO)[C@H]2O)[C@H]1O (some centres undefined)	1.41 µM (active)	
C[C@H]1[C@H](/C=C/c2ccc(-c3ccccc3C#N)cn2)[C@@H]2[C@@H](C)OC(=O)[C@@H]2C[C@@H]1C	20 µM (active)	
CN1CCN(S(=O)(=O)c2ccc(-c3cnc(N)c(C(=O)Nc4cccnc4)n3)cc2)CC1	inactive	
Cn1ncc(Cl)c1-c1cc(C(=O)NC(CN)Cc2ccc(F)c(F)c2)oc1Cl (centres undefined)	inactive	
C=C1C(=O)O[C@H]2C[C@@H](C)[C@@H]3CCC(=O)[C@@]3(C)C[C@H]12	inactive	

From PubChem BioAssay (NCATS)
